# In PubChem BioAssay:
# Activity calls are given as the source filed them.
# Columns and labels:
# [1] = tested on: Plasmodium falciparum Sir2 (PF13_0152, Sir2A); assay: pfSir2 binders on small-molecule microarrays, primary screen, biochemical, small-molecule microarray, 635 nm fluorescence (AID 1098); conditions: small-molecule microarray binding, fluorescence 635 nm; higher = more signal;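 further: score merges spot fluorescence intensity with its signal-to-noise ratio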
# [2] = small-molecule microarray binders of probe aDKK1, primary screen, biochemical, biotinylated probe, 635/667 nm fluorescence (AID 1099); conditions: higher = more signal;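 further: score merges 667nm spot fluorescence with signal to noise across triplicate slides; reference of the scale not given here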
# [3] = small-molecule microarray binders of probe aCHRDL2, primary screen, biochemical, biotinylated probe, 635/667 nm fluorescence (AID 1100); conditions: higher = more signal
# [4] = splicing luciferase reporter signal modulators, primary screen, spliceosome inhibition project, cell-based, HEK293, splice +/- reporter (AID 1101); conditions: luminescence, 24 h, higher = more signal, called active from +8 up or from −8 down;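 further: HEK293 cells carrying a splicing-competent luciferase reporter gene; test concentration not given here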
# [5] = biological target: Fibroblast growth factor 10 (Homo sapiens) (UniProt O15520); assay: FGF10 binders on small-molecule microarrays, primary screen, biochemical, small-molecule microarray, 635 nm fluorescence (AID 1102); conditions: FGF10 binding, fluorescence 635 nm, higher = more signal
# [6] = tested on: glycogen synthase kinase-3 (GSK3A per assay name; protocol says GSK3B); assay: GSK3 binders on small-molecule microarrays, primary screen, biochemical, small-molecule microarray, 635 nm fluorescence, GSK3A (AID 1103); conditions: small-molecule microarray binding, fluorescence 635 nm; higher = more signal; further: the record names both GSK3A and GSK3B
# [7] = biological target: Epidermal growth factor receptor (Homo sapiens) (UniProt P00533); assay: EGFR binders on small-molecule microarrays, primary screen, biochemical, small-molecule microarray, 635 nm fluorescence (AID 1104); conditions: EGFR binding, higher = more signal;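 further: score merges 667 nm emission intensity with spot signal to noise over triplicate slides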
# [8] = biological target: Follistatin-related protein 3 (Homo sapiens) (UniProt O95633); assay: FSTL3 binders on small-molecule microarrays, primary screen, biochemical, small-molecule microarray, 635 nm fluorescence (AID 1105); conditions: FSTL3 binding, higher = more signal;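 further: score merges emission near 667 nm and signal to noise per printed spot across three slides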
# [9] = biological target: Dickkopf-related protein 1 (Homo sapiens) (UniProt O94907); assay: DKK1 binders on small-molecule microarrays, primary screen, biochemical, small-molecule microarray, 635 nm fluorescence scan (AID 1106); conditions: DKK1 binding, higher = more signal;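 further: score merges emission near 667 nm with signal to noise over three replicate slides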
# [10] = tested on: Inhibin beta A chain (activin A); assay: INHBA (activin A) binders on microarrays, primary screen, biochemical, small-molecule microarray, 635 nm fluorescence scan (AID 1107); conditions: small-molecule microarray binding, higher = more signal;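 further: mouse activin A protein probed at 4.33 µg/mL on printed slides; score merges bound-protein fluorescence near 667 nm with spot signal-to-noise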
# Chain of Follistatin-related protein 3 (Homo sapiens) (O95633 whole entry, looked up): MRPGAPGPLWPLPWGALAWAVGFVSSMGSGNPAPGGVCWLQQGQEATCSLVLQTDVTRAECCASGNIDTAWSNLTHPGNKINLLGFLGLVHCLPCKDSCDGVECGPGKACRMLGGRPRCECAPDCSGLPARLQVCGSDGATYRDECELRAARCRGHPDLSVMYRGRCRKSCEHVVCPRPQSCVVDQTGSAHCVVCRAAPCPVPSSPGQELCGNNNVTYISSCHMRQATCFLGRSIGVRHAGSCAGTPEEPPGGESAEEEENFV
# Chain of Dickkopf-related protein 1 (Homo sapiens) (O94907 whole entry, looked up): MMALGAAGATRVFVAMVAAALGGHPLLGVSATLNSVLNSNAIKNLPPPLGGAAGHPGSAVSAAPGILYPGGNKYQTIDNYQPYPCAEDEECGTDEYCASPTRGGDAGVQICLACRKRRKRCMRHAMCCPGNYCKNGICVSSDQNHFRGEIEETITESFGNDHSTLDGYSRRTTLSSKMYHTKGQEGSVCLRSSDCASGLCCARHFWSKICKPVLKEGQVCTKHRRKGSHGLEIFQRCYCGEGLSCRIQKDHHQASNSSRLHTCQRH
# Chain of Fibroblast growth factor 10 (Homo sapiens) (O15520 whole entry, looked up): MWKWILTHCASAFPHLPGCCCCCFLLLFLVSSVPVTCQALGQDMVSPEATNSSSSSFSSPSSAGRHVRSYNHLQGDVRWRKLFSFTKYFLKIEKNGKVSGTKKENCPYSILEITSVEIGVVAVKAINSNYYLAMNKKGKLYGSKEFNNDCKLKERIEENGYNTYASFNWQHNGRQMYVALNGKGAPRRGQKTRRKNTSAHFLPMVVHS
# Chain of Epidermal growth factor receptor (Homo sapiens) (P00533 whole entry, looked up): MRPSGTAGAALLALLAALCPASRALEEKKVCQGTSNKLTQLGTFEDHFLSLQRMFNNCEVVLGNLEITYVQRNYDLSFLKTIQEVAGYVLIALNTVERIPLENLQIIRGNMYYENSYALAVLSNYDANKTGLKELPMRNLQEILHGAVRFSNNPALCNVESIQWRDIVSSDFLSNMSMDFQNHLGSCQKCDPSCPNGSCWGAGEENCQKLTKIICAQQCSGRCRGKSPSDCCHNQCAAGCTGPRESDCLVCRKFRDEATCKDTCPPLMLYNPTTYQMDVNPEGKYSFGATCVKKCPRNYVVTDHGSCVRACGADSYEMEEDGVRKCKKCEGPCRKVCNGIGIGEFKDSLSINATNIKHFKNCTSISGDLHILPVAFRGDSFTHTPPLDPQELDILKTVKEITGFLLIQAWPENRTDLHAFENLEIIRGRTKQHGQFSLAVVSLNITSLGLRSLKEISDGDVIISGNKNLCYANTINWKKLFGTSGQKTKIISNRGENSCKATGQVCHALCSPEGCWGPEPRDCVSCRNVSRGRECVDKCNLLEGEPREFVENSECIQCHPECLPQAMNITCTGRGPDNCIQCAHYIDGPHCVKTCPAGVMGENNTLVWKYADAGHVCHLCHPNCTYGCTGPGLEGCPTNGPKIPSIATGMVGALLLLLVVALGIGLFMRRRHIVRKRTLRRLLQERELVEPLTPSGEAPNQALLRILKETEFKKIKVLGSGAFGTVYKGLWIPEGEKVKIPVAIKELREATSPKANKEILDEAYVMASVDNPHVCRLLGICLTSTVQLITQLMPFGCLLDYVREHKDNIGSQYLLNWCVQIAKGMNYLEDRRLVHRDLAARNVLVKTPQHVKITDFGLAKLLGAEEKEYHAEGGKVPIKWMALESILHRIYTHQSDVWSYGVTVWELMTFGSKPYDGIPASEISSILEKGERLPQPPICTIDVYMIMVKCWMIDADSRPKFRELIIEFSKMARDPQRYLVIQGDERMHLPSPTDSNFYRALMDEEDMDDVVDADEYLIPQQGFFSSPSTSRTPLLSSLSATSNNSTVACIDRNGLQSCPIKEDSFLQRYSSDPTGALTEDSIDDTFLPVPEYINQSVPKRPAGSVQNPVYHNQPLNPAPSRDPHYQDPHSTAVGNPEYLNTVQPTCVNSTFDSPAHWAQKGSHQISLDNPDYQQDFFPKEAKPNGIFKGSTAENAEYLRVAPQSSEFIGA
Compound,composite z-score [1],composite z-score [2],composite z-score [3],z-score [4],composite z-score [5],composite z-score [6],composite z-score [7],composite z-score [8],composite z-score [9],composite z-score [10]
CC1(C)[C@@H]2CC(C(O)C3C=CC4C(=O)N(Cc5ccccc5)C(=O)C4N3n3cnnc3)=C[C@H]1C2 (stereo not given in full),0.779,0.454,0.355,-0.0958 (inactive),0.801,1.28,0.0902,0.74,0.0252,1.2
C=C(COC)/C(=C/C[C@@H](OC(C)=O)c1ccc(OCCO)cc1)c1cnc2ccccc2c1,1.14,-0.151,0.352,-0.949 (inactive),1.57,0.369,0.824,1.49,1.25,1.7
COc1cc(C(O)C2C=CC3C(=O)NC(=O)C3N2Nc2ccccn2)cc(OC)c1OC (stereo not given),1.18,-0.149,0.418,1.53 (inactive),0.12,0.211,0.635,-0.027,0.336,0.791
OCCCC1=CC(c2cccs2)N(Cc2cc3c(cc2Br)OCO3)CC1 (stereo not given),0.725,-0.16,0.197,-0.252 (inactive),0.21,-0.0247,-0.275,-0.0688,0.211,1.01
NC(=O)NCC#Cc1ccc2c(c1)[C@]1(C(=O)N2)[C@H](c2ccccc2OCCO)N2[C@H](c3ccccc3)[C@H](c3ccccc3)OC(=O)[C@H]2[C@@H]1C(=O)Nc1nc2ccccc2s1,0.134,-0.0335,0.483,0.663 (inactive),0.271,-0.175,-0.209,0.429,0.0336,0.52
COc1cc2c(cc1OC)CN(C(=O)[C@@H]1[C@H]3C(=O)O[C@H](c4ccccc4)[C@H](c4ccccc4)N3[C@H](c3ccc(O)cc3)[C@@]13C(=O)Nc1ccccc13)CC2,1.66,-0.22,0.104,-0.764 (inactive),0.397,1,-0.0444,0.346,0.27,-0.131
COC(=O)[C@@]1(Cc2ccc(OC)cc2)[C@H]2c3cc(C(=O)N(C)C)n(CCc4ccccn4)c3C[C@H]2CN1C(=O)c1ccccc1,0.566,1.62,1.41,0.317 (inactive),0.286,-0.133,-0.011,0.0285,-0.586,0.937
[N-]=[N+]=NCc1ccccc1C[C@]1(C(N)=O)COC(c2ccc(OCCCO)cc2)=N1,0.806,1.13,1.36,-1.52 (inactive),0.23,0.812,-1.04,-0.0511,-0.2,0.636
CN(C)CCCCCCNC(=O)[C@H]1C[C@H]2C(=O)N[C@@H](CCCCN)C(=O)N2[C@H]1c1cccc(OCCO)c1,1.99,3.01,1.72,-0.361 (inactive),1.43,1.48,1.63,1.65,2.49,1.43
CCCC[C@@H]1C[C@H]1[C@@H](NC(=O)c1cccs1)c1ccc(-c2ccccc2)cc1,-0.0357,-0.0102,0.69,-1.23 (inactive),0.655,-0.595,-0.0136,0.369,-0.116,1.3
O=C1C[C@@](C(=O)NCC(F)(F)F)(c2ccc([N+](=O)[O-])cc2)[C@@H](c2ccc(CO)cc2I)N1C1CCCCC1,0.47,0.0918,0.574,0.0169 (inactive),1.09,1.18,0.515,0.995,0.155,0.539
CCOC(=O)C[C@H]1[C@H](OC(=O)c2ccc(C(=O)c3ccccc3)cc2)[C@@H](NC(=O)c2ccccc2)c2cc(OCCCO)ccc2N1C(=O)c1ccc2ccccc2n1,0.295,-0.349,-0.267,0.487 (inactive),-0.286,1.05,0.267,0.399,-0.186,-0.136
C=CCOC(=O)[C@H]1[C@@H]2C(=O)O[C@@H](c3ccccc3)[C@@H](c3ccccc3)N2[C@@H](c2ccc(OCCOC(=O)[C@@H]3C[C@@H]4C(=O)N[C@@H](CCCCNC(C)=O)C(=O)N4[C@@H]3c3ccc(O)cc3)cc2)[C@]12C(=O)Nc1ccccc12,1.65,-0.208,-0.187,-0.0104 (inactive),0.768,1.3,0.673,1.28,0.783,0.152
C=C(COC)/C(=C/C[C@@H](OC(=O)c1ccncc1)c1ccc(CO)o1)c1cc(C(=O)OC)ccc1OC,1.2,0.0709,-0.623,0.804 (inactive),1.47,1.15,1.06,1.48,1.27,1.03
C=C(/C(=C/C[C@H](OC(C)=O)c1ccc(CO)o1)c1cc(C(=O)OC)ccc1OC)C(C)C,-0.415,-0.0153,-0.0899,-0.0448 (inactive),0.505,-0.196,-0.455,0.397,0.0625,0.463
COC(=O)C[C@H]1O[C@]2(C(=O)N(C)c3ccccc32)[C@@H](C)[C@@H]1[Si](C)(C)F,-0.0042,-0.113,-0.583,-1.8 (inactive),0.96,0.557,0.616,0.774,0.695,0.369
Cc1ccc(S[C@]2(C(=O)NCCCN(C)C)CC(=O)N(Cc3ccccc3C(F)(F)F)[C@@H]2c2ccc(CO)cc2)cc1,-1.14,0.631,0.95,0.375 (inactive),-0.904,-0.761,-0.636,-1.47,-0.798,0.94
COC(=O)[C@@]1(Cc2ccc(OC)cc2)[C@H]2c3cc(C(=O)N4CCCC4)n(Cc4ccc(C)c(F)c4F)c3C[C@H]2CN1C(=O)c1ccccc1,1.05,1.09,1.33,-0.282 (inactive),0.791,1.29,-0.139,1.18,-0.602,0.702
COc1ccccc1CN1C(=O)c2ccccc2[C@@H](C(=O)NC2CC2)[C@@H]1c1ccc(CO)cc1,0.743,0.667,0.556,0.0463 (inactive),1.27,1.28,0.521,1.44,1.23,0.633
COc1ccc(-c2cc3c(c(-c4ccc(Oc5ccccc5)cc4)n2)[Si](C(C)C)(C(C)C)OC3)cn1,-0.207,-0.242,-0.262,0.00906 (inactive),-0.0354,-0.175,-0.0425,0.148,0.0989,0.365
COc1cc(Br)cc(C(O)C2C=CC3C(=O)N(C)C(=O)C3N2N2CCCCC2)c1OC (stereo not given),0.787,0.655,0.895,1.09 (inactive),-0.582,-0.524,-1.23,-1.06,-1.26,0.613
COc1ccc([Si](C)(C)[C@@H]2[C@@H](CCO)O[C@]3(C(=O)N(Cc4ccc(N(C=O)c5ccccc5)cc4)c4ccccc43)[C@H]2C)cc1,0.724,0.116,0.605,-1.38 (inactive),0.224,-0.157,-0.049,0.218,-0.013,1.1
CC(C)[Si]1(C(C)C)O[C@@H](c2ccccc2)c2cc(-c3ccc(-c4ccc(Cl)c(Cl)c4)o3)nc(-c3ccccc3)c21,0.735,0.0699,0.234,0.115 (inactive),0.353,-0.514,0.0831,0.0331,-0.172,0.756
COc1cc2c(cc1O)C(C1CC1)N(Cc1sc3ccccc3c1Cl)CC2 (stereo not given),1.25,0.147,0.652,-1.57 (inactive),-0.326,0.135,-0.0122,-0.05,-0.467,1.48
COC(=O)[C@@]1(CCC(=O)OC(C)(C)C)N=C(c2ccc(OCCCO)cc2)O[C@H]1c1ccccc1N=[N+]=[N-],1.13,0.255,0.662,2.6 (inactive),-0.113,-0.0727,-0.336,0.542,0.0186,0.431
CN1C(=O)C2C=CC(C(O)c3ccccc3)N(N(c3ccccc3)c3ccccc3)C2C1=O (stereo not given),1.59,0.629,0.632,0.597 (inactive),-0.113,-0.372,0.142,0.455,0.254,1.07
COc1cc2c(cc1OC)CN(C(=O)[C@@H]1[C@H]3C(=O)O[C@H](c4ccccc4)[C@H](c4ccccc4)N3[C@H](c3ccccc3OCCO)[C@@]13C(=O)Nc1ccc(C#CCCO)cc13)CC2,1.53,0.235,0.547,0.107 (inactive),0.885,0.926,0.179,0.896,0.249,0.91
